# TEAD-YAP block: TEAD-YAP interaction inhibition; AID 1259422; actives 1.4% (n = 640,000); inhibition, % at 9.12 µM; HEK-TIYL cells, TEAD-Gal4/YAP UAS-luciferase luminescence; in the data active = inhibition above about 32%;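 also: 0% = median of test compound wells and 100% = reference inhibitor wells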
# FBW7 activator: human FBW7 E3 ligase activation, primary screen. Q969H0. AlphaScreen FBW7–phospho-cyclin E peptide binding, activator screen. normalized activity (activation), % at 26.1 µM. actives 0.13% (n = 650,000); in the data active = normalized activity above about 1.9%;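 also: purified mutant Fbw7 with reduced substrate affinity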
# MITF inh: blocks human microphthalmia-associated transcription factor | actives 0.91% (n = 650,000) | inhibition, % at 2.6 µM | O75030 | AlphaScreen MITF homodimerization, bead proximity signal; in the data active = inhibition above about 50%;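 also: 0% = vehicle wells with protein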
# GPR151 activ: activates the human receptor GPR151. PathHunter beta-arrestin GPR151 cells, luminescence. activation, % at 11.2 µM. actives 1% (n = 650,000); in the data active = activation above about 4.9%;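 also: 0% = median of compound wells and 100% = cells with positive control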
# Target sequence (Q8TDV0 whole entry, looked up): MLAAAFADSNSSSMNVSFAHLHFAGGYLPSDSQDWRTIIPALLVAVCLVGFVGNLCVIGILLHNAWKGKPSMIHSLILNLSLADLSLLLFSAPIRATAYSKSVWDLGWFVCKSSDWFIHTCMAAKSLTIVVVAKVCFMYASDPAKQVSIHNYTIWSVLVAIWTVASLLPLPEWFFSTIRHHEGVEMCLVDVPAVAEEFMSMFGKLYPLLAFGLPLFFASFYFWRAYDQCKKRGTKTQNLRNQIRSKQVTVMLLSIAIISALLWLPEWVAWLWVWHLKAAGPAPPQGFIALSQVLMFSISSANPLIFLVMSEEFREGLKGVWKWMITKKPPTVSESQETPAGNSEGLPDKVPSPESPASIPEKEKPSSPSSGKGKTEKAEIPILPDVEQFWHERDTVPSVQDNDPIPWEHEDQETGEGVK
# Numbers without * were called inactive. Rows were chosen to be rich in hits. Some 3.5% of all compounds tested hit in one or more screens of this group.
SMILES,TEAD-YAP block,FBW7 activator,MITF inh,GPR151 activ
CCN(CC)C(=O)c1sc(NC(=O)c2ccccc2OC)c(C(=O)OC)c1C,-3,0,4,0
O=C(N=C1N=C2C=CC(Cl)=CN2Cc2ccccc21)c1ccco1,-43,0,6,-7
Oc1c(C(Nc2cccnc2)c2ccsc2)ccc2cccnc12 (stereo unspecified),50*,0,18,1
O=C(c1n[nH]c2c1CCCC2)n1ccnc1,54*,0,10,1
CC1=C(C(=O)OCc2ccc3c(c2)OCO3)C(c2ccccc2OC(C)C)NC(=O)N1 (stereo unspecified),-9,1,12,0
Cn1c(-c2ccccc2)c(/C=C(\C#N)c2nn(CCO)c(N)c2C#N)c2ccccc21,50*,0,-8,0
Cc1cccc(Nc2ccc([N+](=O)[O-])cc2S(N)(=O)=O)c1,36*,0,9,-2
CC[C@H]1CN2CCc3cc(OC)c(OC)cc3C2C[C@@H]1CC1NCCc2cc(OC)c(OC)cc21 (stereo partly specified),95*,0,1,2
COc1ccc(OCc2nc3c4cc(OC)c(OC)cc4nc(=S)n3[nH]2)cc1,1,0,-1,1
O=C(N/N=C/c1cc(Br)ccc1O)c1ccc(O)cc1O,72*,-1,22,0
CC1(C)CC(=O)C2=C(C1)N(c1ccc(Br)cn1)C(N)=C(C#N)C2c1ccsc1 (stereo unspecified),11,0,6,3
CN(CC(=O)N1CCc2ccccc21)S(=O)(=O)c1cccc2cnccc12,34*,0,16,0
CC(=O)Nc1ccc(Nc2nc(Nc3ccc4ncccc4c3)nc3c2ncn3-c2ccccc2)cc1,40*,0,1,1
COc1cccc(-c2nnc(-c3ccc(N)cc3)o2)c1,41*,0,-4,-1
CC1(Cc2cccc(F)c2)C(=O)Nc2ccc(-c3cccnc3)cc21 (stereo unspecified),40*,0,23,4
NC(=O)Cc1cc2ccccc2n1Cc1ccccc1,5,0,15,-3
CCCc1ccc(OCC(=O)Nc2ccc(S(=O)(=O)Nc3onc(C)c3C)cc2)cc1,1,0,11,1
O=C1c2cccc3cccc(c23)C(=O)N1CCNCCO,64*,0,-11,0
CCOC(=O)c1nnn(-c2nonc2N)c1CN(Cc1ccccc1)C(C)C,44*,0,2,1
COc1ccccc1-n1nnc(C(=O)Nc2cccc(F)c2)c1C,-60,0,1,2
Cc1ccc(NC(=O)c2ccc(CSc3ccc(Cl)cc3)cc2)cc1Cl,-9,0,0,2
CCN1/C(=C/C=C/c2sc3c(C)cccc3[n+]2CC)Sc2c(C)cccc21,44*,0,33,-1
COc1ccccc1N1CCN(Cc2cc(COC(C)C)c3cccnc3c2O)CC1,35*,-1,82*,1
Cn1ncc2c1/C(=C/c1ccc(Cl)cc1)CC2,55*,0,8,-10
Cc1cnc(Nc2ncccn2)nc1NCc1cccc(C(F)(F)F)c1,0,0,-11,0
SMILES,TEAD-YAP block,FBW7 activator,MITF inh,GPR151 activ
CC(=O)Nc1ccc(N2CCOCC2)cc1,-9,0,-5,1
CCc1ccccc1NC(=O)c1ccc(F)c(S(=O)(=O)N2CCN(c3cccc(C)c3)C(C)C2)c1 (stereo unspecified),35*,0,11,-1
Cc1ccc(C)c(Nc2cc(C)nc(-c3ccccc3O)n2)c1,41*,0,-10,0
Nn1c(SCC(=O)N(C2CCCCC2)C2CCS(=O)(=O)C2)nnc1-c1ccccc1 (stereo unspecified),-2,0,-6,2
O=C1CC(NC2CCCC2)C(=O)N1c1ccc(N2C(=O)CC(NC3CCCC3)C2=O)cc1 (stereo unspecified),-3,0,4,0
Cc1ccc(N/C(N)=N/c2nc(CSc3nnc(C)s3)cc(=O)[nH]2)c(C)c1,44*,0,17,0
COc1ccc(C)c2sc(N3CCN(C(=O)CCOc4ccccc4)CC3)nc12,2,0,3,1
NC(=O)c1ccccc1Nc1cc(NC(=O)Cc2ccc(F)c(F)c2)ncc1C(F)(F)F,92*,0,9,1
CCCCOc1ccc(-c2csc(-c3cc4ccccc4oc3=O)n2)cc1,-3,0,2,2
COc1cccc(NC(=O)CSc2nc3cc4c(cc3c(=O)n2CCC(=O)NCc2ccc3c(c2)OCO3)OCO4)c1,-2,0,11,-1
CC(=O)Oc1ccccc1/C=C/c1nc2ccccc2c(=O)o1,59*,0,17,-9

# Assay outcomes: PubChem BioAssay, The Scripps Research Institute Molecular Screening Center
